CHO-K1 Ca PAM – counter-screen for M1 PAMs: effect in parental CHO-K1 cells; hit rate 0.02% among 360,000; ATP EC20, Fluo-8 calcium fluorescence; 0% at ATP EC20, 100% at ATP max; activation, % at 3 µM;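 active = activation above the run cutoff, the mean activation of all test compounds plus 3 SD, cut at about 40% in these data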;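 also: peak over basal fluorescence ratio in a 140 s read after ATP addition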
M1 PAM – human CHRM1 positive allosteric modulation. hit rate 0.088% among 360,000. CHO-K1 hM1, Fluo-8 calcium fluorescence, ACh EC20; 0% = ACh EC20, 100% = maximal ACh. activation, % at 3 µM. P11229; in the data active = activation above about 19%, passing the limit was not always enough
Target sequence (P11229 whole entry, looked up): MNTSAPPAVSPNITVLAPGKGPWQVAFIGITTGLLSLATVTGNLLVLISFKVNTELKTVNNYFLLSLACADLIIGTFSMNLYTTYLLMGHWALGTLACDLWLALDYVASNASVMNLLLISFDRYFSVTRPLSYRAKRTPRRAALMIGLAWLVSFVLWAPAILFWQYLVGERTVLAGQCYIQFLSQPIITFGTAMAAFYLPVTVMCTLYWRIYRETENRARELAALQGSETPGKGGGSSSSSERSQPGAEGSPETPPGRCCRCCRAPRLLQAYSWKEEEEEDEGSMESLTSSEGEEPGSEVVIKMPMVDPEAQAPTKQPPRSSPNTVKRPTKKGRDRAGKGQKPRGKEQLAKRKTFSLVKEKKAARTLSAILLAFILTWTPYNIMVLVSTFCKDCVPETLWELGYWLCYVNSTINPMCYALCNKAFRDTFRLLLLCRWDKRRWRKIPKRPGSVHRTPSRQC
CHO-K1 Ca ag – nonselective activator or artifact in parental CHO-K1 cells | Fluo-8 calcium fluorescence; scaled to maximal ATP response, vehicle zero | activation, % at 3 µM | hit rate 0.48% among 360,000; in the data active = activation above about 15%;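 also: untransfected CHO-K1 host cells lacking M1 receptor as counterscreen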
M1 ag – agonists of human M1 muscarinic receptor; P11229; CHO-K1 hM1, Fluo-8 calcium fluorescence, agonist mode; 0% DMSO, 100% acetylcholine EC100; activation, % at 3 µM; hit rate 0.33% among 360,000; AID 588814;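 active = activation above the run's mean compound activation plus 3 SD, cut at about 16% in these data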;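 also: peak over basal fluorescence ratio within a 140 s kinetic read after compound addition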
M1 antag – blocks human M1 muscarinic receptor | hit rate 1.3% among 360,000 | P11229 | inhibition, % at 3 µM | AID 588852 | CHO-K1 hM1, Fluo-8 calcium fluorescence, ACh EC80 antagonist;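 active = percent inhibition above its own plate's cutoff, namely the mean of that plate's compound wells plus 3 SD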;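 also: peak over basal fluorescence ratio during 140 s after agonist addition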
CHO-K1 Ca antag – counter-screen for M1 antagonists: effect in parental CHO-K1 cells; ATP-induced calcium, Fluo-8 fluorescence; inhibition, % at 3 µM; hit rate 0.6% among 360,000;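 active = inhibition above a per-plate cutoff, the plate's mean sample inhibition plus 3 SD, cut at about 24% in these data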
Of the large screens only hits and unclear results are named; the others gave an inactive call. Sampled rows, rich in hits. Any-hit rate of the full collection: about 2.3%.

O=C(NC1CCSc2ccccc21)c1cc([N+](=O)[O-])ccc1N1CCOCC1 (centres undefined)	none
NC(=Nc1nc(-c2ccccn2)cc2ccccc12)c1ccccn1	M1 antag 33.2
COC(=O)c1cc(C(=O)OCC(=O)c2ccc[nH]2)cc([N+](=O)[O-])c1	none
O=C1C=C(O)CC2(CCCCC2)C1	none
O=C(NCCCc1ccccc1)C1CCN(c2nnc(-n3cccc3)s2)CC1	none
O=S(=O)(Nc1ccccc1-c1ccccc1)c1ccccc1	none
CCOC(=O)C1=CNS(=O)(=O)NC1c1cccc(O)c1 (centres undefined)	none
Nc1c2c(nc3sc4c(c13)CCCCC4)CCCCC2	M1 antag 51
CN1CCN(C2=Cc3ccccc3Sc3cc(F)c(Cl)cc32)CC1	M1 antag 69
CCC(c1nnnn1Cc1cccs1)N1CCN(c2nc3ccccc3s2)CC1 (centres undefined)	CHO-K1 Ca antag 48 (no result: M1 PAM)
Cc1cccc2sc(N(CCCN(C)C)C(=O)c3ccco3)nc12	M1 antag 76
O=C(Nc1ccc(Cl)cc1)c1ccc(CN2CCc3ccccc3C2)cc1	none
Cn1c(-c2ccc3c(c2)OCO3)cnc1NCc1cccc(O)c1	M1 antag 29
C[C@H](CO)N1C[C@H](C)[C@@H](CN(C)Cc2ccc(Cl)c(Cl)c2)Oc2c(NS(=O)(=O)c3cn(C)cn3)cccc2C1=O	none
COc1ccc(S(=O)(=O)N(C)CC(=O)NCC2CCCO2)cc1OC (centres undefined)	none
CCN(CCCC(=O)c1ccc(F)cc1)CCc1ccccc1	M1 antag 59
Cc1ccc(NC(=O)CSc2nc(-c3ccco3)nc3cc(=O)[nH]n23)c(Cl)c1	none
COc1ccccc1NS(=O)(=O)c1cccc(NC(=O)Nc2cccc(Cl)c2)c1	CHO-K1 Ca antag 34
Cc1[nH]c2ccccc2c1/C=N/NC(=O)c1cc(C(C)C)[nH]n1	none
CC(=O)OC(C)[C@H]1CC[C@H]2[C@@H]3CC[C@H]4C[C@@H](OC(C)=O)CC[C@]4(C)C3=CC[C@]12C (some centres undefined)	none
O=C(OCc1ccccc1)N1CCC2CC1c1cc(N3CCCCC3)ccc12 (centres undefined)	M1 antag 34
CCN(CC)CCNC(=O)c1ccc(NC(=O)c2cn(-c3ccc(F)cc3)nc2-c2cccc(OC)c2)cc1	M1 antag 99.3
COc1ccc2nc3c(cc2c1)c(NC(=O)C1CCCO1)nn3CC(C)C (centres undefined)	CHO-K1 Ca antag 26
CC(C)CC[n+]1ccccc1/C=C/c1ccc(N(C)C)cc1	M1 antag 28.6
CC1(C)C2CCC(C2)C1(C)NC(=O)C[N+](C)(C)C (centres undefined)	CHO-K1 Ca ag 23
COc1cc(Br)ccc1C1CC(=O)C(C)C(c2ccc(Br)cc2OC)N1 (centres undefined)	none
COCCCN1C(=O)C(CC(=O)NCC2CCCCC2)CC(C(=O)N2CCOCC2)=C1C (centres undefined)	none
CC(C)(C)C(=O)NC(=S)NNC(=O)c1ccc(-c2ccccc2)cc1	CHO-K1 Ca ag 107.0, M1 ag 115.1, M1 antag 102.9, CHO-K1 Ca antag 95.1
O=C(O)C1CCN(S(=O)(=O)c2ccc3[nH]ccc3c2)CC1	CHO-K1 Ca antag 26.4
CN1CCN(CC(=O)Nc2c(C(=O)c3ccccc3)oc3ccccc23)CC1	M1 antag 60
O=C(CN1C(=O)COc2ccccc21)NCCN1CCC(Cc2ccccc2)CC1	M1 antag 30
CCOC(=O)c1ccc(NC(=O)C(CC)(CC)C(=O)OCC)cc1	CHO-K1 Ca antag 25.0
COc1ccc(NS(=O)(=O)c2ccc(OCC(=O)N3CCOCC3)cc2)cc1	none
Cc1ccn(CCC(=O)N2CCCC(N3CCN(c4ccccc4C)CC3)C2)n1 (centres undefined)	M1 ag 49
CCCCN(C)CCCNC(=O)c1ccc2c(c1)N(CC)C(=O)c1ccccc1S2=O (centres undefined)	M1 antag 47
Cc1ccc(S(=O)(=O)N2CCOCC2)cc1NC(=O)COC(=O)CCOc1ccc(C(C)(C)C)cc1	CHO-K1 Ca ag 16

Bioassay records deposited in PubChem BioAssay by The Scripps Research Institute Molecular Screening Center.
